Measured potencies and affinities stand elsewhere. Results filed as inconclusive are left out. The source made the active and inactive calls.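 How the source made its calls: active means cell viability loss with a fitted half-maximal concentration at or below twice the top valid dose; inconclusive means flat curve losing 30 to 70% viability, or a poor fit; inactive means the rest.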
Assay: viability loss in HEK293T cells – cell-based, ATP luminescence, dry powder, set 3, cytotoxicity control, dose response (AID 743131)
Conditions: ATP luminescence CellTiter-Glo, 72 h; series mostly up to 26 µM

Row | SMILES | outcome
1 | S=c1[nH]c2cccc(Cl)c2n1CCOc1ccccc1 | inactive
2 | Cc1ccc(OCCn2c(C)nc3ccccc32)cc1 | inactive
3 | Cc1ccc2c(c1)[nH]c(=S)n2CCOc1ccccc1 | inactive
4 | COC(=O)C1=C(C)N(Cc2ccc(F)cc2)C(=S)NC1c1cccc(F)c1 (stereo not given) | inactive
5 | CCOC(=O)c1c(-c2ccc(C(C)(C)C)cc2)csc1NC(=O)CN1CCN(C)CC1 | inactive
6 | Cc1ccc(OCCn2cnc3ccccc32)cc1 | inactive
7 | COC(=O)C1=C(C)N(Cc2ccc(Br)cc2)C(=S)NC1c1ccc(OC)cc1 (stereo not given) | inactive
8 | COC(=O)C1=C(C)N(Cc2ccc(Br)cc2)C(=S)NC1c1ccc(F)cc1 (stereo not given) | inactive
9 | Cc1ccc(OCCn2c(SCCO)nc3ccccc32)c(C(C)C)c1 | inactive
10 | S=c1[nH]c2ccccc2n1CCOc1ccc(Cl)cc1 | inactive
11 | CCOc1ccc(OCCn2c(=S)[nH]c3ccccc32)cc1 | inactive
12 | CCOC(=O)c1c(-c2ccc(F)cc2)csc1NC(=O)CN1CCN(C)CC1 | inactive
13 | S=c1[nH]c2ccccc2n1CCOc1ccccc1 | inactive
14 | CCOC(=O)c1c(-c2ccc(F)cc2)csc1NC(=O)CN1CCN(CC)CC1 | inactive
15 | COC(=O)C1=C(C)N(Cc2ccc(Cl)cc2)C(=S)NC1c1ccc(Br)cc1 (stereo not given) | inactive
16 | CCOC(=O)c1c(-c2ccc(OC)cc2)csc1NC(=O)CN(C)CC(=O)N(C)C | inactive
17 | Fc1cccc2c1[nH]c(=S)n2CCOc1ccccc1 | inactive
18 | Cc1ccc(OCCn2c(=S)[nH]c3ccccc32)cc1 | inactive
19 | Fc1ccccc1OCCn1c(=S)[nH]c2ccccc21 | inactive
20 | O=c1[nH]c2ccccc2n1CCOc1ccccc1 | inactive

Source: PubChem BioAssay AID743131 (Broad Institute, 2013)
